Screen size: about 310,000 compounds; about 14,000 (4.5%) showed an effect of 50% or more. Effects have a minus sign here. This excerpt belongs to a sample that is enriched for strong results.
What follows are molecules tested against human ether-à-go-go-related gene (hERG) potassium channel (human, UniProt Q12809) (assay: primary screen, population patch clamp on CHO cells stably expressing hERG; higher = less effect of the substance).
Sequence of human ether-à-go-go-related gene (hERG) potassium channel (Q12809 whole entry, looked up): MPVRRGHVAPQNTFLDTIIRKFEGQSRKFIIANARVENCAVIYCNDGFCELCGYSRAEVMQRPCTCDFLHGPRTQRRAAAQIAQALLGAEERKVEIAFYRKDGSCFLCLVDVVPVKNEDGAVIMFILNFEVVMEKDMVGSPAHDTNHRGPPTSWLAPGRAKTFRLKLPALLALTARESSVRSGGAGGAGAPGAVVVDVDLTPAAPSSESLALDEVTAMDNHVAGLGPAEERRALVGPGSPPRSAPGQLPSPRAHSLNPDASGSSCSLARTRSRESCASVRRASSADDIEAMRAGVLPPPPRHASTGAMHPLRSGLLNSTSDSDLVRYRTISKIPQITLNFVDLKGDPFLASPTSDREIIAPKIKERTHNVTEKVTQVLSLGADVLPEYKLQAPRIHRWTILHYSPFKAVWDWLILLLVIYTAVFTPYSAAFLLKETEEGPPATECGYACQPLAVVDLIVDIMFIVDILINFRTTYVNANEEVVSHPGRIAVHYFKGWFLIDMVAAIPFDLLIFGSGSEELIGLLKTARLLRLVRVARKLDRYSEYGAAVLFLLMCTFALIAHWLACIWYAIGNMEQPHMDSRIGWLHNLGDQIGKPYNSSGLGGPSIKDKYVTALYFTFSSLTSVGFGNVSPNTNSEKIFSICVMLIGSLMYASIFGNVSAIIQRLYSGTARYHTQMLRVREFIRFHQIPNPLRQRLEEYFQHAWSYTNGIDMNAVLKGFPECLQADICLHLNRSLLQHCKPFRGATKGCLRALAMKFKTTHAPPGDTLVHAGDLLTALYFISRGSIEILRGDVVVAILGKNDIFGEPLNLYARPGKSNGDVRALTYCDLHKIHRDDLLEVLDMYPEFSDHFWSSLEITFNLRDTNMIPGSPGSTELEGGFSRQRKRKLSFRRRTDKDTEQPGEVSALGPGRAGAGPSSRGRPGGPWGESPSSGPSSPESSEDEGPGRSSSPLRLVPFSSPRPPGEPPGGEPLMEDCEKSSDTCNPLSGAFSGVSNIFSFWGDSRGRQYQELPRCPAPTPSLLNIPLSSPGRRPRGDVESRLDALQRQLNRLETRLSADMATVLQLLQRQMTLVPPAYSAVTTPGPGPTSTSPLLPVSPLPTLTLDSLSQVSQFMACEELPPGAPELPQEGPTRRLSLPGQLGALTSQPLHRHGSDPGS
For `Cc1n[nH]c(=S)n1/N=C/c1ccc(Br)o1`, the “hERG current change (%, negative = inhibition) at 10uM” value was 12.5%. `O=C(Nc1ccc(C(=O)N2CCN(c3ccc(F)cc3)CC2)cc1)C1=CSCCO1` was tested, and the “hERG current change (%, negative = inhibition) at 10uM” value was -38.1%. In the case of `COc1cc2c(cc1OC)CN(CC(=O)Nc1ccc(F)cc1)CC2`, the “hERG current change (%, negative = inhibition) at 10uM” value was -7.62%. For `Cc1onc(-c2ccccc2Cl)c1C(=O)Oc1cc(N)n(S(=O)(=O)c2ccc(F)cc2)n1`, the “hERG current change (%, negative = inhibition) at 10uM” value was -3.48%. For `N=C1c2ccccc2CN1c1ncccn1`, the “hERG current change (%, negative = inhibition) at 10uM” value was -10.6%. With `C#CCOC(=O)C[N+](C)(C)C/C=C/c1ccccc1.[Cl-]` the “hERG current change (%, negative = inhibition) at 10uM” value was 10.4%. `O=C(NC1CCCCCC1)c1cccnc1Sc1ccccc1` was tested, and the “hERG current change (%, negative = inhibition) at 10uM” value was -15.4%. With `O=[N+]([O-])c1ccc(S(=O)(=O)NCC(c2cccnc2)N2CCOCC2)cc1` (stereo not shown) the “hERG current change (%, negative = inhibition) at 10uM” value was -22%. With `O=C(CCN1C(=O)C2C3C=CC(C3)C2C1=O)N1CCN(c2cccc(Cl)c2)CC1` (stereo not shown) the “hERG current change (%, negative = inhibition) at 10uM” value was -38.4%. With `CC1CCN(CCCCOc2ccc([N+](=O)[O-])cc2)CC1` the “hERG current change (%, negative = inhibition) at 10uM” value was -74.7%. In the case of `CC(NC(=O)COC(=O)CNC(=O)C1CCCCC1)c1ccccc1` (stereo not shown), the “hERG current change (%, negative = inhibition) at 10uM” value was -3.81%. `CCN(CC(=O)NCc1ccc(F)cc1)C(=O)CN1CCN(c2ccccc2OC)CC1` was tested, and the “hERG current change (%, negative = inhibition) at 10uM” value was -61.4%. In the case of `Clc1ccccc1Nc1nc2ccccc2o1`, the “hERG current change (%, negative = inhibition) at 10uM” value was 10.5%. In the case of `COc1cc2c(cc1OC)C(c1cccs1)N(C(=O)C(C)C)CC2` (stereo not shown), the “hERG current change (%, negative = inhibition) at 10uM” value was -19.2%. For `COc1ccc(S(=O)(=O)Cc2ccc(C(=O)NCCCN3CCc4ccccc4C3)o2)cc1`, the “hERG current change (%, negative = inhibition) at 10uM” value was -51.2%. In the case of `CC(=O)NC(CC(=O)Nc1nc(C)cs1)c1ccccc1` (stereo not shown), the “hERG current change (%, negative = inhibition) at 10uM” value was 14.1%. For `CSC1=N/C(=C/c2ccc(-n3cncn3)cc2)C(=O)N1`, the “hERG current change (%, negative = inhibition) at 10uM” value was 6.6%. In the case of `CC1CC(C)CN(S(=O)(=O)N2CCCC(C(=O)NCCCN3CCOCC3)C2)C1` (stereo not shown), the “hERG current change (%, negative = inhibition) at 10uM” value was 19.1%. With `O=C(Nc1ccnn1C1CCN(Cc2ccccc2)CC1)C1CCOC1` (stereo not shown) the “hERG current change (%, negative = inhibition) at 10uM” value was 18.8%. For `CCOC(=O)C1CCCN(c2c(NCCN3CCCCC3C)c(=O)c2=O)C1` (stereo not shown), the “hERG current change (%, negative = inhibition) at 10uM” value was 5.47%. For `Cc1cc(C)n2nc(SCCOc3ccccc3)nc2n1`, the “hERG current change (%, negative = inhibition) at 10uM” value was -38.7%. With `CCCn1c(N2CCN(C(=O)NCc3ccccc3)CC2)nc2ccccc21` the “hERG current change (%, negative = inhibition) at 10uM” value was -67.9%. For `Cc1n[nH]c(C)c1CCNC(=O)C1CCC(=O)N(CCc2cccc(F)c2)C1` (stereo not shown), the “hERG current change (%, negative = inhibition) at 10uM” value was 9.63%. For `CCOC(=O)c1oc2ccccc2c1NC(=O)c1cc(OC)cc(OC)c1`, the “hERG current change (%, negative = inhibition) at 10uM” value was 7.29%. With `COc1ccc(CCNC(=O)C(CC(C)C)NC(N)=O)cc1` (stereo not shown) the “hERG current change (%, negative = inhibition) at 10uM” value was 9.22%. With `Cc1ccc(C)c(S(=O)(=O)N2CCN(C(=O)CNC(=O)c3ccc4ccccc4c3)CC2)c1` the “hERG current change (%, negative = inhibition) at 10uM” value was -28.1%. For `O=C(Nc1ccc(N2CCOCC2)cc1N1CCOCC1)c1ccc([N+](=O)[O-])cc1`, the “hERG current change (%, negative = inhibition) at 10uM” value was 2.51%. For `COc1ccc(CCNC(=O)C2CCC(=O)N(C3CCCCCC3)C2)cc1` (stereo not shown), the “hERG current change (%, negative = inhibition) at 10uM” value was 8.9%. For `CC(=O)c1ccc(C(=O)N2CCCC(N3CCN(c4ccc(F)cc4)CC3)C2)s1` (stereo not shown), the “hERG current change (%, negative = inhibition) at 10uM” value was -63.7%. With `CCCCCCOc1ccc(N2C(=O)CC(N3CCN(CCN=CC4C(=O)CC(C)(C)CC4=O)CC3)C2=O)cc1` (stereo not shown) the “hERG current change (%, negative = inhibition) at 10uM” value was -32.5%. For `NC(=O)N/N=C/C=C/c1ccc(F)cc1`, the “hERG current change (%, negative = inhibition) at 10uM” value was 8.5%. For `Cc1ccc2oc(=O)cc(CN3CCN(Cc4ccccc4)CC3)c2c1`, the “hERG current change (%, negative = inhibition) at 10uM” value was -56.8%. `O=C1OCC(CO)(CO)N=C1NNc1ccc(Cl)c(Cl)c1` was tested, and the “hERG current change (%, negative = inhibition) at 10uM” value was 8.16%. For `Cc1ccc(OCC(=O)N/N=C/c2cn(C)c3ccccc23)cc1`, the “hERG current change (%, negative = inhibition) at 10uM” value was 10.2%. `COc1ccccc1C1CC(c2ccc(Cl)cc2)Nc2ncnn21` (stereo not shown) was tested, and the “hERG current change (%, negative = inhibition) at 10uM” value was -44.8%. With `CC(NC(=O)CCNS(=O)(=O)c1cccc2nsnc12)c1ccccc1` (stereo not shown) the “hERG current change (%, negative = inhibition) at 10uM” value was -8.74%. In the case of `Cc1cc(NC(=O)CSc2nc(-c3ccc(Cl)cc3)cs2)no1`, the “hERG current change (%, negative = inhibition) at 10uM” value was -5.45%. For `CC(=O)c1cccc(Nc2cc(C)nc3c(C)cc(C)cc23)c1.Cl`, the “hERG current change (%, negative = inhibition) at 10uM” value was -56.1%. With `Cc1ccc(-c2nnc(SCC#CCOC(=O)c3cccs3)o2)cc1` the “hERG current change (%, negative = inhibition) at 10uM” value was 14.3%. With `CCN1CCCC1CNC(=O)Cn1ncc2c(=O)oc3ccc(C)cc3c21` (stereo not shown) the “hERG current change (%, negative = inhibition) at 10uM” value was -2.33%.
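Further: peak tail current of the secondary pulse compared with the same well before compound.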
